Experimental data from PMC4336329 (PLoS ONE, 2015).
In all, about 310,000 compounds went through this assay and about 14,000 (4.5%) showed an effect of 50% or more. Effects have a minus sign here. Only a selection was taken, and strong results are over-represented in it overall.

The molecules below were run against human ether-à-go-go-related gene (hERG) potassium channel (human, UniProt Q12809) (assay: primary screen, population patch clamp on CHO cells stably expressing hERG; higher = less effect of the substance).
Chain of human ether-à-go-go-related gene (hERG) potassium channel (Q12809 whole entry, looked up): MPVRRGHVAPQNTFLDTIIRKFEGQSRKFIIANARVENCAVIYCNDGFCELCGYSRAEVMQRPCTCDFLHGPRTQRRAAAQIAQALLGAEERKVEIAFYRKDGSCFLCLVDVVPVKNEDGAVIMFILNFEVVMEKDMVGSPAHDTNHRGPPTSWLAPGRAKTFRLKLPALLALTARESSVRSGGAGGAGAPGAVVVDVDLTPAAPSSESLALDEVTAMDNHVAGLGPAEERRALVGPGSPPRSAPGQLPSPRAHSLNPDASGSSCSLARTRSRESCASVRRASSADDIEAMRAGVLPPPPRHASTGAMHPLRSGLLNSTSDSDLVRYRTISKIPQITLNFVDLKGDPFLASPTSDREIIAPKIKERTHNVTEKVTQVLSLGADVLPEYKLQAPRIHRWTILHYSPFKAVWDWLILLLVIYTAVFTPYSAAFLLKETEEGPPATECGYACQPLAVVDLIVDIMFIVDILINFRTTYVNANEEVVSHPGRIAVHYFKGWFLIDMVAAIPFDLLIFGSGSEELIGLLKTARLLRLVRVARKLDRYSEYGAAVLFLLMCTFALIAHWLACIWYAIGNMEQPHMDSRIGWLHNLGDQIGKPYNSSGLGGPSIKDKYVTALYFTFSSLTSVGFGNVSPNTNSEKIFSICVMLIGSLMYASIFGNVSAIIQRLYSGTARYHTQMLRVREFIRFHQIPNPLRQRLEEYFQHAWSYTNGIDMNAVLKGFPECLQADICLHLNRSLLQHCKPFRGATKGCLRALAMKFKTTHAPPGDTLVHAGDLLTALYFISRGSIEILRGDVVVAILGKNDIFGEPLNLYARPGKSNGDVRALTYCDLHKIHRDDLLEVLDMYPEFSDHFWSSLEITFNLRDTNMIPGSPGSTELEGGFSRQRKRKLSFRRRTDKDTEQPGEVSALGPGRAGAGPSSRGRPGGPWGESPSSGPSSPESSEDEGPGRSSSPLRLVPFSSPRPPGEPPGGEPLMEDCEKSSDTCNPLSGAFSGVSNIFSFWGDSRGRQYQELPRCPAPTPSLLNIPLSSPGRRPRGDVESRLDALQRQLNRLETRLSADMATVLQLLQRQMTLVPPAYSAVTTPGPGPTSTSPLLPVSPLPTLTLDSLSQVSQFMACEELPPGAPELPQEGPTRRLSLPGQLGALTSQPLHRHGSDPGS
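Further: peak tail current of the secondary pulse compared with the same well before compound.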

Compound	hERG current change (%, negative = inhibition) at 10uM
Cc1nnsc1Sc1ccccc1C(=O)O	8.3%
Cc1ccnc(NS(=O)(=O)c2ccc(NC(=O)Cc3ccc(Cl)cc3)cc2)n1	14.3%
CCOC(=O)C1CN(S(C)(=O)=O)c2cc(CC(=O)OC)ccc2O1 (stereo not shown)	1.78%
CCOC(=O)C1(Cc2ccccc2)CCN(Cc2cnn(CC)c2)CC1	-21.2%
COc1ccc(O)c(CN2CCCC(N3CCc4ccccc4C3)C2)c1 (stereo not shown)	-46.6%
CC(=O)Nc1c2c(nn1-c1ccccc1C)CS(=O)C2 (stereo not shown)	18.7%
CCC(=O)c1ccc(OCC(O)CN2CCN(S(=O)(=O)c3ccc(NC(C)=O)cc3)CC2)cc1 (stereo not shown)	-20.5%
COc1ccc(S(=O)(=O)CCC(=O)N2CCN(c3ccc(F)cc3)CC2)cc1	-59.7%
C1CCCCC1.OCCN1CCN(C2Cc3cc(Cl)ccc3Sc3ccc(Cl)cc32)CC1 (stereo not shown)	9.86%
CCN1CCN(c2ncnc3scc(-c4ccc(OC)cc4)c23)CC1	-54.6%
CCCCCCNS(=O)(=O)c1ccc(OC)c(OC)c1	-11%
CC1(C)CC(=O)C(C=NCC2CCN(C(=O)Nc3ccc(Cl)c(Cl)c3)CC2)=C(O)C1	-23.8%
Cc1ccc(C(=O)Nc2ccc(S(=O)(=O)Nc3ncccn3)cc2)cc1[N+](=O)[O-]	13.4%
O=C(CSc1nc(-c2ccc(F)cc2)cs1)N1CCN(C(=O)c2ccco2)CC1	-57%
CCCCc1nc2ccccc2c(N)c1CCC.O=C(O)c1cc([N+](=O)[O-])ccc1Cl	-66.4%
CC(COc1ccccc1Cc1ccccc1)N1CCCCC1.O=P(O)(O)O (stereo not shown)	-70.1%
CC12CC[C@H]3[C@@H](CCC4(O)C[C@H](O)CCC34/C=N/NC(=O)c3ccccc3Cl)C1(O)CCC2C1=CC(=O)OC1 (stereo partly shown)	9.69%
CCN(CC)CCNC(=O)c1ccc2c(c1)NC(=O)c1ccccc1S2	-31.9%
CCCc1cc(=O)oc2cc(OCC(=O)NCCCn3ccnc3)c(Cl)cc12	-72.3%
Cc1cc(C)n2nc(SCc3nnc(SCc4ccccc4)s3)nc2n1	-28.6%
COc1cc(/C=N/NC(=O)c2ccc(O)cc2)ccc1OCC(=O)Nc1cccc([N+](=O)[O-])c1	10.3%

Compound	hERG current change (%, negative = inhibition) at 10uM
CC(=O)C[C@@H](O)CC(=O)[C@H]1OC(=O)CC/C=C\Cc2ccccc21	14.4%
CC(=O)NC(Cc1c[nH]c2ccccc12)C(=O)NCc1ccco1 (stereo not shown)	12.5%
CSCCNC(=O)c1ccc(OC2CCN(CCc3ccccc3)CC2)cc1	-64.6%
CC(=O)Nc1ccc(Nc2nc(C)nc3c2oc2ccccc23)cc1	13.4%
O=C(NCCN1CCOCC1)c1ccc2c(c1)N(Cc1ccccc1F)C(=O)c1ccccc1S2	-27%
O=C(c1ccc(Cl)cc1)c1ccc(OCC(=O)N2CCOCC2)cc1	-40.8%
CS(=O)(=O)Nc1ccc(C(=O)Nc2ccc(S(=O)(=O)N3CCCCC3)cc2)cc1	-13.8%
Cl.O=C(CN1CCN(Cc2ccccc2)CC1)Nc1ccc2c(c1)CCC2	-47.6%
COc1ccc(Oc2ccc(C(F)(F)F)cc2NC(=O)c2ccc(OC)cc2)cc1	12.5%
COc1ccc(Cl)cc1NC(=O)C1CC(=O)N(c2ccc(F)cc2)C1 (stereo not shown)	4.41%
CCOc1ccccc1NC(=O)Nc1cc(S(=O)(=O)N(C)C)ccc1C	15%
O=C(CSCc1ccc(Br)cc1)N1CCOCC1	3.5%
O=C(CCCCn1c(=O)[nH]c2ccccc2c1=O)NC1CCN(Cc2ccccc2)CC1	-18.9%
COc1ccc(N2CCN(C(=O)COC(=O)CCOc3cc(C)ccc3C)CC2)cc1	0.516%
O=C(NC(=S)NC1CCSC1=O)c1cccs1 (stereo not shown)	15.9%
CCC(C)NCCCCOc1ccc(Br)cc1.O=C(O)C(=O)O (stereo not shown)	-32.6%
COc1ccccc1NCCC(=O)OCC(=O)NC1CCCC(C)C1C (stereo not shown)	9.37%
Cc1c(N)c(C(C)(C)C)cc(C(C)(C)C)c1[N+](=O)[O-]	0.751%
O=C(c1ccc(Cl)cc1)C1CCCN(Cc2ccc3nonc3c2)C1 (stereo not shown)	-34.9%
CCN(CC)S(=O)(=O)c1ccc(NC2CCN(Cc3ccccc3)CC2)nc1	-57.9%
COc1ccccc1-c1nn(Cc2ccccc2)cc1C(=O)NCC(c1ccco1)N1CCCC1 (stereo not shown)	-64%

Compound	hERG current change (%, negative = inhibition) at 10uM
C/C=C(\C)C(=O)NCCN1C2=NC[C@H](Cc3ccccc3)N2C[C@H]1Cc1ccc(O)cc1	1.99%
CC(Sc1nc(NC(C)(C)C)nc(N(C)C)n1)C(=O)Nc1ccccc1 (stereo not shown)	10.9%
O=C(O)C(=O)O.OC(COC(c1ccc(F)cc1)c1ccc(F)cc1)CN1CCCC(C(F)(F)F)C1 (stereo not shown)	10.8%
O=C(CNC(=O)C1COc2ccccc2O1)N/N=C\c1ccc(Br)cc1 (stereo not shown)	-20.1%
CCc1ccc(-c2csc3ncn(CC(=O)NCc4ccco4)c(=O)c23)cc1	-4.39%
C/C(Cn1nc([N+](=O)[O-])cc1C)=N\NC(=O)COc1ccccc1[N+](=O)[O-]	-17.4%
CCn1nc(-c2ccccc2)nc2c(=O)n(C)c(=O)nc1-2	-27.6%
CC(NC(=O)Cn1cnnn1)C12CC3CC(CC(C3)C1)C2 (stereo not shown)	7.75%
COc1ccc2nc(C)cc(Nc3ccc(N4CCOCC4)cc3)c2c1.Cl	-60.9%
CCc1nnc(NC(=O)CSc2nnnn2-c2cccc(C(=O)OC)c2)s1	8.39%
CCCNC(=O)CSc1nc2ccccc2c(=O)n1CCC	3.3%
COc1ccc(C(CNC(=O)c2cc3c(s2)CCCC3)N2CCOCC2)cc1 (stereo not shown)	-23.5%
Cc1cc(S(=O)(=O)N2CCC(NC(=O)C34CC5CC(CC(C5)C3)C4)CC2)ccc1-n1cnnn1	-15.2%
CCCCN(CCCC)CC(O)COc1ccccc1Br.Cl (stereo not shown)	-40.6%
COc1cc(C(=S)N2CCOCC2)cc(OC)c1OC(=O)c1ccc([N+](=O)[O-])cc1[N+](=O)[O-]	-4.69%
O=c1c2ccccc2nc(-c2ccccc2)n1-c1ccccc1O	16.1%
COc1ccccc1NC(=O)/C(=N/OCc1ccc(C#N)cc1)C(C)=O	-18.2%
O=C(c1cccc(C(=O)N2CCN(c3ccc(F)cc3)CC2)c1)N1CCN(c2ccc(F)cc2)CC1	-72.5%
O=C1C=C(c2ccc(-c3ccccc3)cc2)C[C@@H](c2ccc(F)cc2)C1	6.67%
Cc1ccnc(NC(=O)CCC(=O)N(CC(=O)NC(C)(C)C)c2ccc3c(c2)OCCO3)c1	17.8%
c1cncc(-c2noc(C34CC5CC(CC(C5)C3)C4)n2)c1	-0.918%

Compound	hERG current change (%, negative = inhibition) at 10uM
Cc1cc(C(=O)CN2C(=O)NC3(CCCCC3)C2=O)c(C)n1C	-10.3%
CN(C)S(=O)(=O)c1ccc(N2CCCC2)c(C(=O)NCc2cccc(C(F)(F)F)c2)c1	4.61%
CCOC(=O)CSc1nsc(SCC(=O)OCC)c1C#N	-55.7%
CC(=O)c1ccccc1NC(=O)C1CCCN(C(=O)c2ccc(Cl)cc2)C1 (stereo not shown)	-25.6%
CN1CCN(c2ccccc2NC(=O)c2ccc([N+](=O)[O-])o2)CC1	-69.6%
CC(=O)c1cccc(NC(=O)C(C)OC(=O)c2cc(=O)[nH]c3ccccc23)c1 (stereo not shown)	-0.987%
Cc1cc(C)cc(OCC(=O)OCC(=O)N2CCc3ccccc32)c1	14.5%
COc1ccc(NC(=O)CN(C)C(=O)c2ccc(N3CCCC3)c([N+](=O)[O-])c2)cc1	-54%
CN(C)CCSc1nc(-c2ccccc2)nc2c1CCC2	-61.3%
O=C(COC(=O)c1ccc(Br)o1)Nc1ccc(Br)cc1	19%
CCn1c(SCc2ccccc2)nc2ccccc2c1=O	2.76%
Cc1ccc2c(c1)c1c(n2CC(O)CNC(CO)(CO)CO)CCCC1 (stereo not shown)	0.531%
Cc1ccc(N(CCC#N)C(=O)COC(=O)c2cc(C)oc2C)cc1	-15.3%
O=C(COc1ccc(-n2cnnn2)cc1)NCCc1ccc(F)cc1	-51.5%
CCCC(=O)NC(=S)Nc1cccc(NC(=O)c2ccccc2)c1	-1.54%
COc1cccc(N2CCN(C(=O)C3CCCN(S(=O)(=O)c4cnc[nH]4)C3)CC2)c1 (stereo not shown)	17.4%
C=CCc1ccccc1OCC(O)CN1CCN(c2ccc(C)cc2)CC1 (stereo not shown)	-44.7%
O=C(CN1CCN(S(=O)(=O)c2ccc(F)c(Cl)c2)CC1)N1CCc2ccccc21	-34.7%
O=C(C1CCCN(S(=O)(=O)c2ccc(Br)cc2)C1)N1CCOCC1 (stereo not shown)	-13.8%
